Screening results as filed in PubChem BioAssay.
LmPK inhibitor – qHTS Assay for Inhibitors of Leishmania Mexicana Pyruvate Kinase (LmPK); Potency, µM (titrated, usually from 57.5 µM), without a hit: at the top dose activity change, negative = inhibition, most hits filed as inhibitors; purified LmPK, Kinase-Glo ATP luminescence, 1 h; Q27686; AID 1721, 2009; hit rate 0.37% among 290,000; also: potency is read from the fitted curve at half-maximal effect; % is scaled to controls: 0 for no effect and ±100 for the full control effect
Target sequence (Q27686 whole entry, looked up): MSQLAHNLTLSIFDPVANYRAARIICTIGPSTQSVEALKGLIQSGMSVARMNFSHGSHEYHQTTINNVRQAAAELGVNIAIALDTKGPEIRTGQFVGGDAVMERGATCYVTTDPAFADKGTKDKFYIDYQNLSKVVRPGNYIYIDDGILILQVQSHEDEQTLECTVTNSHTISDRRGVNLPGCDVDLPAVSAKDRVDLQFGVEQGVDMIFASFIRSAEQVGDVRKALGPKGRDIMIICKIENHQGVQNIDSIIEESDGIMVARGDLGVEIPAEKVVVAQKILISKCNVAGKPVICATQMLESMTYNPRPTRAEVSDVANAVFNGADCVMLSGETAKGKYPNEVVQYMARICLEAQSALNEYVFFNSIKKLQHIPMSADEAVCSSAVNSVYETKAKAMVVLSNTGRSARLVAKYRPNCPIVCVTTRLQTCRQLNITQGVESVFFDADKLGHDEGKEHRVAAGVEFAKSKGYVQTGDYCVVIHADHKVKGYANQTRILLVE
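Purified LmPK (0.1 nM) with 0.5 mM PEP and 0.1 mM ADP in imidazole buffer pH 7.2 with MgCl2/KCl, 1 h at room temperature. ATP formed was read by luciferase luminescence and normalized to no-enzyme and uninhibited controls.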
Pf growth 96h – Primary qHTS for delayed death inhibitors of the malarial parasite plastid, 96 hour incubation | P. falciparum luciferase reporter growth, 96 h | Potency, µM (titrated, usually from 28.7 µM), for the others: at the highest dose activity change, negative = inhibition, hits mostly inhibitors | hit rate 6.9% among 320,000 | AID 504834, 2011; also: potency is read from the fitted curve at half-maximal effect; % is scaled to controls: 0 for no effect and ±100 for the full control effect
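Luminescence readout: decreased luciferase signal marks inhibited growth of reporter-expressing P. falciparum in infected red cells (2% hematocrit, 0.05% parasitemia final), exposed to compound two generations (96 h, 37 C, 5% CO2).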
Pf growth 48h – Primary qHTS for delayed death inhibitors of the malarial parasite plastid, 48 hour incubation. P. falciparum luciferase growth in erythrocytes, 48 h. Potency, µM (top dose mostly 28.7 µM), for inactives: at the top dose activity change, negative = inhibition, hits mostly inhibitors. hit rate 5.9% among 310,000. AID 504832, 2011; also: potency is read from the fitted curve at half-maximal effect; % is scaled to controls: 0 for no effect and ±100 for the full control effect
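Luciferase-expressing parasites in RBCs, 2% Hct / 0.1% parasitemia final; RPMI 1640 + 0.5% Albumax; 37 C, 5% CO2, one generation; luminescence read-out, lower signal = inhibition.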
Shiga toxin inh – A qHTS for Small Molecule Inhibitors of Shiga Toxin; Vero cells, Shiga toxin protein synthesis inhibition reporter; hit rate 9.2% among 290,000; inhibition, % at 38.7 µM; AID 2315, 2010; in the data active = inhibition mostly above about 28%, no sharp cut-off; inactive = mostly below about 43%; also: 0% is about no effect
Cycloheximide cs – Cycloheximide Counterscreen for Small Molecule Inhibitors of Shiga Toxin | max response, % | cell reporter, cycloheximide protein synthesis inhibition counterscreen | hit rate 12% among 300,000; in the data active = max response mostly above about 13%, no sharp cut-off; inactive = mostly below about 14%; also: read at 38.3 µM for the half of the compounds with a filed dose; 0% is about no effect
* = called active by the depositor. Compounds with a hit are over-represented: about 22% of the library has one in this group of screens. Unless noted, calls follow the shape of the dose curve; as a rule, active = well fitted inhibition curve with a large enough effect; inconclusive = small, poorly fitted or top-dose-only effect, or another doubt; inactive = no such curve, though single readings can be large or run the other way.

For O=C(O)c1ccc(CS(=O)(=O)c2ccc(Br)cc2)cc1 the results were LmPK inhibitor 3.3%, Pf growth 96h inconclusive, Pf growth 48h 2.4%, Shiga toxin inh 19.9 and Cycloheximide cs -3.2.
For CCOC(=O)C1=C(C)Nc2ccccc2S1 the results were LmPK inhibitor 6.1%, Pf growth 96h -5.3%, Pf growth 48h 58.0%, Shiga toxin inh 31.1* and Cycloheximide cs 23.2*.
For COc1ccc(-c2cc(=O)oc3cc(OCC(=O)NCC4CCC(C(=O)O)CC4)ccc23)cc1 (stereo not given) the results were LmPK inhibitor 8.2%, Pf growth 96h -94.4%, Pf growth 48h -16.3%, Shiga toxin inh 8.0 and Cycloheximide cs -1.6.
`CCCCNC(=O)/C(C#N)=C/c1ccc(F)cc1F` gave LmPK inhibitor -4.4%, Pf growth 96h 10.5%, Pf growth 48h -23.0%, Shiga toxin inh 7.5 and Cycloheximide cs 18.4.
For NC(=O)CSc1nc(-c2ccccc2Cl)ns1 the results were LmPK inhibitor -20.2%, Pf growth 96h -0.8%, Pf growth 48h 128.9%, Shiga toxin inh 18.6* and Cycloheximide cs 44.8*.
O=C(Nc1nnc(-c2ccco2)s1)c1ccccc1 was read as LmPK inhibitor -19.4%, Pf growth 96h 154.2%, Pf growth 48h 211.0%, Shiga toxin inh 88.8* and Cycloheximide cs 44.3*.
For O=C(Nc1cccnc1)c1cccc(S(=O)(=O)N2CCc3ccccc32)c1 the results were LmPK inhibitor 2.3%, Pf growth 96h 3.29µM*, Pf growth 48h 10.4µM*, Shiga toxin inh -3.5 and Cycloheximide cs 4.9.
For Cc1ccc(CSCC(=O)Nc2ccccc2C(=O)O)cc1 the results were LmPK inhibitor -2.8%, Pf growth 96h 2.08µM*, Pf growth 48h 44.3%, Shiga toxin inh 47.1* and Cycloheximide cs 35.6*.
For O=C(N/N=C/c1ccccc1)c1c(O)c2ccccc2[nH]c1=O the results were LmPK inhibitor 0.8%, Pf growth 96h inactive, Pf growth 48h 98.2%, Shiga toxin inh -0.5 and Cycloheximide cs 11.8.
CCN(CC)C(=O)c1[nH]cnc1C(=O)Nc1ccc(Cl)cc1 was read as Pf growth 96h inconclusive and Pf growth 48h 7.2%.
For O=C(C1=C[C@H](c2coc3ccccc3c2=O)C[C@H](OCCCCO)O1)N1CCOCC1 the results were LmPK inhibitor -1.2%, Pf growth 96h 63.8%, Pf growth 48h 66.2%, Shiga toxin inh -11.6 and Cycloheximide cs -2.5.
N#Cc1c(N2CCCC2)nsc1-c1ccccc1 was read as LmPK inhibitor 0.7%, Pf growth 96h 68.8%, Pf growth 48h 56.2%, Shiga toxin inh 102.2* and Cycloheximide cs 52.1*.
COc1cccc2c1NC(C(=O)O)C1CC=CC21 (stereo not given) was read as LmPK inhibitor -12.6%, Pf growth 96h 79.9%, Pf growth 48h -15.7%, Shiga toxin inh -14.5 and Cycloheximide cs -1.8.
`CCOc1cccc(C(=O)NC2=NCCS2)c1` gave LmPK inhibitor -5.3%, Pf growth 96h inconclusive, Pf growth 48h 164.3%, Shiga toxin inh 72.2* and Cycloheximide cs 39.5*.
COc1ccc(/C=N/NC(=O)OC(C)(C)C)cc1OC was read as LmPK inhibitor -4.9%, Pf growth 96h inconclusive, Pf growth 48h inconclusive, Shiga toxin inh active and Cycloheximide cs 13.6*.
`CCc1cc(CNC(=O)CCc2nnc(CCCc3ccccc3)o2)on1` gave LmPK inhibitor -11.7%, Pf growth 96h inconclusive, Pf growth 48h -9.6%, Shiga toxin inh 78.6* and Cycloheximide cs 57.9*.
O=C(Nc1ccc2oc(-c3ccccc3F)nc2c1)c1cncc(Br)c1 was read as LmPK inhibitor 1.5%, Pf growth 48h 8.28µM*, Shiga toxin inh 41.7* and Cycloheximide cs 25.3*.
O=C(Cc1ccc(F)cc1)N1CCC(N2CCC(C(=O)N3CCOCC3)CC2)CC1 was read as LmPK inhibitor 0.6%, Pf growth 96h 2.6%, Pf growth 48h 0.9%, Shiga toxin inh -5.8 and Cycloheximide cs 12.3.
`CSc1ccc(CN(C)CC(=O)Nc2c(F)cccc2F)cc1` gave LmPK inhibitor 1.0%, Pf growth 96h 2.1%, Pf growth 48h -2.1%, Shiga toxin inh -5.7 and Cycloheximide cs -2.5.
O=C(CN1CCN(S(=O)(=O)c2ccccc2)CC1)NC(=O)NCc1ccco1 was read as LmPK inhibitor 2.5%, Pf growth 96h 16.8%, Pf growth 48h 130.0%, Shiga toxin inh 42.8 and Cycloheximide cs 19.7.
Screening COc1ccc(NC(=O)CN(C)C(=O)c2cnc(Cl)c(Cl)c2)cc1 returned LmPK inhibitor 1.1%, Pf growth 96h 18.4%, Pf growth 48h 13.1%, Shiga toxin inh -5.5 and Cycloheximide cs -5.5.
Cc1ccc(CN2CCN(Cc3ccc(O)cc3)CC2CCO)o1 (stereo not given) was read as LmPK inhibitor 2.5%, Pf growth 96h 34.4%, Pf growth 48h 8.8%, Shiga toxin inh -7.9 and Cycloheximide cs 1.4.
For C#CCn1c(S(=O)(=O)Cc2ccc(C)cc2)nc(-c2ccccc2)c1-c1ccccc1 the results were LmPK inhibitor 3.4%, Pf growth 96h inconclusive, Pf growth 48h inconclusive, Shiga toxin inh -10.1 and Cycloheximide cs 7.8.
`Cn1nccc1C(=O)Nc1sc2c(c1C(N)=O)CCCC2` gave LmPK inhibitor -2.1%, Pf growth 96h 1.5%, Pf growth 48h 31.4%, Shiga toxin inh 57.7* and Cycloheximide cs 31.3*.
Cc1cccc(CSc2cn(CC(=O)N3CCOCC3)c3ccccc23)c1 was read as LmPK inhibitor -27.3%, Pf growth 96h 142.6%, Pf growth 48h 119.8%, Shiga toxin inh 63.7* and Cycloheximide cs 42.5*.
For Cc1onc(-c2ccccc2)c1-c1ccc(S(N)(=O)=O)cc1 the results were LmPK inhibitor 7.3%, Pf growth 96h inconclusive, Pf growth 48h inconclusive, Shiga toxin inh 68.5* and Cycloheximide cs 38.2*.
`CCCNc1ccc(C(=O)OCC)cc1[N+](=O)[O-]` gave LmPK inhibitor 4.7%, Pf growth 96h 0.3%, Pf growth 48h 193.0%, Shiga toxin inh 83.0* and Cycloheximide cs 52.0*.
Cc1csc(SCC(=O)Nc2ccccc2C)n1 was read as Pf growth 96h 11.3% and Pf growth 48h 30.6%.
`Cc1c(Cl)cccc1NC(=O)c1ccccc1-c1ccccc1C(=O)O` gave LmPK inhibitor -1.3%, Pf growth 96h 2.3%, Pf growth 48h 2.5%, Shiga toxin inh -7.9 and Cycloheximide cs 1.8.
